The values that follow come from PubChem BioAssay.

Activity calls are given as the source filed them.

The test system of assay [1] is Plasmodium falciparum Sir2 (PF13_0152, Sir2A). The experiment in a line: pfSir2 binders on small-molecule microarrays, primary screen, biochemical, small-molecule microarray, 635 nm fluorescence (AID 1098).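 Also: score merges spot fluorescence intensity with its signal-to-noise ratio.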 The settings on record: small-molecule microarray binding, fluorescence 635 nm; higher = more signal.
Assay [2] in a line: small-molecule microarray binders of probe aDKK1, primary screen, biochemical, biotinylated probe, 635/667 nm fluorescence (AID 1099).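 Also: score merges 667nm spot fluorescence with signal to noise across triplicate slides; reference of the scale not given here.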 The settings on record: higher = more signal; small-molecule microarray, probe aDKK1, fluorescence unless noted.
A short description of assay [3]: small-molecule microarray binders of probe aCHRDL2, primary screen, biochemical, biotinylated probe, 635/667 nm fluorescence (AID 1100). The note with it: higher = more signal; small-molecule microarray, probe aCHRDL2, fluorescence unless noted.
Assay [4] is described as follows: splicing luciferase reporter signal modulators, primary screen, spliceosome inhibition project, cell-based, HEK293, splice +/- reporter (AID 1101).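 Also: HEK293 cells carrying a splicing-competent luciferase reporter gene; test concentration not given here.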 The note with it: luminescence, 24 h; higher = more signal, called active from +8 up or from −8 down unless noted. For orientation: Reporter assays use an easily measured gene product as a stand-in for the process of interest.

In assay [5] the target is Fibroblast growth factor 10 (Homo sapiens) (UniProt O15520). The experiment in a line: FGF10 binders on small-molecule microarrays, primary screen, biochemical, small-molecule microarray, 635 nm fluorescence (AID 1102). The settings on record: FGF10 binding, fluorescence 635 nm, higher = more signal.
Chain of Fibroblast growth factor 10 (Homo sapiens) (O15520 whole entry, looked up): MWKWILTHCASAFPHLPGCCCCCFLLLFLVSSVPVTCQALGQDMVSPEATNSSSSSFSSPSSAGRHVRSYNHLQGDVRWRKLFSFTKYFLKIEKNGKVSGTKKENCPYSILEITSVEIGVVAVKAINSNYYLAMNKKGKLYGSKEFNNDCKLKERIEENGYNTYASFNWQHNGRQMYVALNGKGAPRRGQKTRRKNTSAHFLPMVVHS
Assay [6] deals with glycogen synthase kinase-3 (GSK3A per assay name; protocol says GSK3B). Description: GSK3 binders on small-molecule microarrays, primary screen, biochemical, small-molecule microarray, 635 nm fluorescence, GSK3A (AID 1103). Also: the record names both GSK3A and GSK3B. The note with it: small-molecule microarray binding, fluorescence 635 nm; higher = more signal.
In assay [7] the target is Epidermal growth factor receptor (Homo sapiens) (UniProt P00533). The experiment in a line: EGFR binders on small-molecule microarrays, primary screen, biochemical, small-molecule microarray, 635 nm fluorescence (AID 1104).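 Also: score merges 667 nm emission intensity with spot signal to noise over triplicate slides.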 The settings on record: EGFR binding, higher = more signal.
Chain of Epidermal growth factor receptor (Homo sapiens) (P00533 whole entry, looked up): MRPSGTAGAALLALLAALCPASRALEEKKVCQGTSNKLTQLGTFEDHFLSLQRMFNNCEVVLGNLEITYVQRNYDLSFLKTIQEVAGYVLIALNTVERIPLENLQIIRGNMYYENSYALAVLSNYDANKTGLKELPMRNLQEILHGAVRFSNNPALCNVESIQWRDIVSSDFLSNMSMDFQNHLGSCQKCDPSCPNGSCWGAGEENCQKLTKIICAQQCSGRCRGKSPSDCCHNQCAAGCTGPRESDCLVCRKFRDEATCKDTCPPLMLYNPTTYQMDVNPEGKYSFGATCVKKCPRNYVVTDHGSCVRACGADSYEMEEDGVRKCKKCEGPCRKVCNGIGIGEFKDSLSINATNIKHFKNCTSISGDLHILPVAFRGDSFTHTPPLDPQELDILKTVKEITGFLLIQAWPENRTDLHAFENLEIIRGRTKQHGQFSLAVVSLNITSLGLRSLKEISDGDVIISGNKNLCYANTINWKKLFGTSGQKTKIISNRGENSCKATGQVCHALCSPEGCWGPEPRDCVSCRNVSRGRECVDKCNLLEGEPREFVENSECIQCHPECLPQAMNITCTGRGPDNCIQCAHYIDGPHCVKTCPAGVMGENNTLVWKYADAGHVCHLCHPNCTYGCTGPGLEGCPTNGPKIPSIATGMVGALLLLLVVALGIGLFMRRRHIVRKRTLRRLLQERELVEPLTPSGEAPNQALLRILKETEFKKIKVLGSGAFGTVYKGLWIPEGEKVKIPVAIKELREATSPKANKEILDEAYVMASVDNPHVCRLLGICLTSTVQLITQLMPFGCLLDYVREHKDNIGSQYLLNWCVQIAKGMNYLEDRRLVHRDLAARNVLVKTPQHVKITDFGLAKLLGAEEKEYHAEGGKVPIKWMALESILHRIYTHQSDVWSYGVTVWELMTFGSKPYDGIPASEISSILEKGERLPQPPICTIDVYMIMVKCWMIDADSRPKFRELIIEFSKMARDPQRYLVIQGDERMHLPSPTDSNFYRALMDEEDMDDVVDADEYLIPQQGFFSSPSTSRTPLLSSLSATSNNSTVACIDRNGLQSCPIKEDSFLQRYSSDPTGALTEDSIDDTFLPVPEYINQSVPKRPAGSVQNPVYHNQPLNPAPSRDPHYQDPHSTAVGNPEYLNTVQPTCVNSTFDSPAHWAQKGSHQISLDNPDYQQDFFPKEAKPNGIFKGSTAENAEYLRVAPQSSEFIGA
For assay [8], the target named is Follistatin-related protein 3 (Homo sapiens) (UniProt O95633). Description: FSTL3 binders on small-molecule microarrays, primary screen, biochemical, small-molecule microarray, 635 nm fluorescence (AID 1105).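 Also: score merges emission near 667 nm and signal to noise per printed spot across three slides.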 The note with it: FSTL3 binding, higher = more signal.
Chain of Follistatin-related protein 3 (Homo sapiens) (O95633 whole entry, looked up): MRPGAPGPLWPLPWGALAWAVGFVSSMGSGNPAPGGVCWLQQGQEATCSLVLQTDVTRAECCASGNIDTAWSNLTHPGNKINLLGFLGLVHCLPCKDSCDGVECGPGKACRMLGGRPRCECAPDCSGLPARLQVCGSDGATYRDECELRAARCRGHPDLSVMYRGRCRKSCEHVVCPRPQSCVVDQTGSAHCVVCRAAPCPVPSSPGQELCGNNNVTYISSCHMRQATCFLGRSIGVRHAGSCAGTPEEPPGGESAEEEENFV
Assay [9] has as its target Dickkopf-related protein 1 (Homo sapiens) (UniProt O94907). Description: DKK1 binders on small-molecule microarrays, primary screen, biochemical, small-molecule microarray, 635 nm fluorescence scan (AID 1106).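 Also: score merges emission near 667 nm with signal to noise over three replicate slides.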 The settings on record: DKK1 binding, higher = more signal.
The test system of assay [10] is Inhibin beta A chain (activin A). The experiment in a line: INHBA (activin A) binders on microarrays, primary screen, biochemical, small-molecule microarray, 635 nm fluorescence scan (AID 1107).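 Also: mouse activin A protein probed at 4.33 µg/mL on printed slides; score merges bound-protein fluorescence near 667 nm with spot signal-to-noise.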 The note with it: small-molecule microarray binding, higher = more signal.

Chain of Dickkopf-related protein 1 (Homo sapiens) (O94907 whole entry, looked up): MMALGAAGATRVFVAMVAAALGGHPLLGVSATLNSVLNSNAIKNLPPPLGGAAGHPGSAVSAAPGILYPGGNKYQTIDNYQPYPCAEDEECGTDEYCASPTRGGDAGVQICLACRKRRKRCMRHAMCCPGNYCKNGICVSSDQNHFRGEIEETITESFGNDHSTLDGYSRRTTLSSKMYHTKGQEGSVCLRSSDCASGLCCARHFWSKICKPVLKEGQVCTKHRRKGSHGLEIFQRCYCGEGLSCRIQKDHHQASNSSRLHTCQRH

With `COc1cc2c(cc1O)C=[N+](C)CC2`, the composite z-score in assay [1] was 0.136; in assay [2] it was 0.148; in assay [3] it was -0.0058; in assay [5], 0.668; in [6], -0.11; in [7], -0.414. In addition, the composite z-score was 0.137 in assay [8], -0.14 in [9] and 1.35 in assay [10]. Moreover, the z-score in [4] is 0.131 (inactive).
With `C[C@@H]1OC=C2[C@@H](O)[C@H]3O[C@H]3C(=O)[C@]23[C@H]1[C@H]1C2=C([C@@H](O)[C@H]4O[C@H]4C2=O)[C@@H]3O[C@@H]1C`, the composite z-score in assay [1] is -0.636; in [2] it was -0.0177; in assay [3], -0.572; in [5], 0.0109; in [6], -0.349; in assay [7] it was 0.367. Also, the figures for the composite z-score in [8], in assay [9] and in [10] were 0.22, 0.568 and 0.503, respectively. For the same molecule, the z-score in assay [4] is 0.802 (inactive).
On to `CCc1cc2c(nc1CC)CCN(CCC(C)=NOC)C2`, for which the composite z-score in assay [1] is 0.0885; in assay [2], -0.112; in [3] it was 0.662; in [5], 0.179; in assay [6] it was 0.344; in assay [7], 0.961. Moreover, the composite z-score in assay [8] worked out at 0.763; in [9], 0.755; in assay [10], 1.66. Also, in assay [4], the z-score was 0.0386 (inactive).
Consider `CCCc1cc2c(n1Cc1ccco1)C(C)C1CN(C(=O)c3ccccc3)C(C)(C(=O)OC)C21` (stereo not given), for which the composite z-score in [1] was found to be 1.16; in assay [2] it was 1.6; in assay [3] it was 1.52; in assay [5] it was 0.505; in assay [6], 1.02; in assay [7], 0.437. Further, the composite z-score in [8] came to 0.715; in assay [9], 0.512; in assay [10] it was 1.57. The z-score in assay [4] is 1.76 (inactive).
With `COC(=O)[C@H]1C(=O)c2ccccc2O[C@@](C(=O)OC)(c2ccccc2)[C@@H]1c1ccccc1`, the composite z-score in assay [1] was 0.118; in assay [2] it was -0.246; in [3] it was -0.354; in [5], 0.232; in assay [6], -0.831; in assay [7], 0.0442. Besides, the figures for the composite z-score in assay [8], in assay [9] and in [10] were -0.27, 0.435 and 0.315, respectively. Further, the z-score in [4] is -0.959 (inactive).
For the molecule `c1ccc(-c2cc3c(nc2-c2ccccc2)CCNC3)cc1`, the composite z-score was 0.035 in [1]; -0.193 in assay [2]; -0.165 in [3]; -0.757 in assay [5]; -0.598 in assay [6]; -0.0212 in assay [7]. For the same molecule, the composite z-score in assay [8] was -0.419; in [9], -0.419; in assay [10] it was 1.09. For the same molecule, the z-score in assay [4] was -0.326 (inactive).
As for `C[C@@H]1Cc2c(cnc3c2CN(C)CC3)CO1`, the composite z-score in [1] was 0.0529; in assay [2] it was -0.228; in assay [3] it was -0.368; in assay [5] it was 0.32; in assay [6] it was -0.117; in assay [7], 1.15. For the same molecule, the figures for the composite z-score in assay [8], in [9] and in assay [10] were 0.336, 0.662 and 1.09, respectively. In addition, in assay [4], the z-score was -0.377 (inactive).
On to `C=C(CC1(CNP(=O)(c2ccccc2)c2ccccc2)CC1)c1ccccc1`, for which the composite z-score in assay [1] was 1.34; in [2] it was 0.19; in assay [3] it was 0.752; in [5], 0.213; in assay [6], -0.383; in assay [7], 0.187. Further, the results for the composite z-score in [8], in [9] and in assay [10] were -0.77, -0.542 and 1.16, respectively. In addition, the z-score in [4] is -0.937 (inactive).
With `CN1CCc2nc(CO)c(CO)cc2C1`, the composite z-score in assay [1] was -0.0844; in assay [2], 0.0703; in [3], -0.445; in [5], 0.297; in assay [6] it was 0.702; in [7], 0.514. Moreover, the composite z-score was 0.51 in [8], 0.323 in [9] and -0.0175 in assay [10]. In assay [4], the z-score was 0.261 (inactive).
Turning to `OCc1ccc(C2=CC(C3CC3)N(Cc3sc4ccccc4c3Cl)CC2)cc1` (stereo not given), the composite z-score worked out at 1 in assay [1]; 0.0931 in [2]; 0.274 in [3]; 0.458 in assay [5]; 0.979 in assay [6]; 0.417 in [7]. In addition, the composite z-score in [8] turned out to be 0.48; in assay [9], 0.8; in assay [10], 1.04. Besides, the z-score in [4] was -0.747 (inactive).
Take `OCc1ccc(C2=CC(c3cccs3)N(Cc3cccc(OC(F)(F)F)c3)CC2)cc1` (stereo not given): the composite z-score in [1] is 0.916; in assay [2] it was -0.236; in assay [3] it was -0.0613; in [5], -0.0615; in assay [6], -0.123; in assay [7], -0.0657. Besides, the composite z-score came out at 0.107 in assay [8], 0.0824 in [9] and 1.18 in [10]. Further, in assay [4], the z-score was -1.18 (inactive).
As to `COC(=O)NCC=Cc1nc(CCC=CC(=O)O[C@H]2CC3CC(=O)O[C@@H](C=CCC(C)C)C[C@@H]4CC[C@H](C)[C@@H](C[C@@H](OC)C[C@H](C2)O3)O4)co1`, the composite z-score is -0.466 in [1]; -0.445 in assay [2]; -0.42 in assay [3]; -0.512 in assay [5]; -1.21 in assay [6]; -0.633 in assay [7]. Besides, the values for the composite z-score in assay [8], in [9] and in [10] were -0.65, -0.447 and 0.846, respectively. For the same molecule, in assay [4], the z-score is 0.659 (inactive).
For the molecule `CCOC(=O)[C@H]1CC=C2C(=O)Oc3ccc(Br)cc3[C@@H]21`, the composite z-score is 1.07 in [1]; -0.0951 in assay [2]; 0.667 in [3]; -0.79 in assay [5]; 0.254 in assay [6]; -1.34 in assay [7]. Further, the composite z-score in [8] was -1.51; in assay [9] it was -1.48; in assay [10] it was -1.85. In addition, the z-score in [4] is 0.123 (inactive).
As for `CCOC(=O)[C@H]1CC=C2C(=O)Oc3ccccc3[C@@H]21`, the composite z-score was -0.283 in assay [1]; -0.295 in [2]; 0.521 in assay [3]; -0.375 in assay [5]; -0.45 in assay [6]; -0.695 in assay [7]. Also, the composite z-score in assay [8] was -0.77; in [9], -1.06; in assay [10], 0.0965. Moreover, the z-score in assay [4] is -0.0119 (inactive).
As to `COC(=O)C1(C)C=C2C(=C(C)C(=O)C2C)CN1` (stereo not given), the composite z-score is -0.656 in [1]; 0.859 in [2]; 0.944 in assay [3]; -0.618 in assay [5]; -0.623 in assay [6]; -0.885 in assay [7]. The composite z-score in assay [8] was -0.729; in assay [9], -0.706; in [10], 1.11. Besides, in assay [4], the z-score is 0.522 (inactive).
As to `CCCc1cc2c(n1CCO)C(C)C1CN(C(=O)c3ccccc3)C(C)(C(=O)OC)C21` (stereo not given), the composite z-score in assay [1] is 0.677; in [2], 1.76; in assay [3], 1.57; in [5], 0.0807; in assay [6], -0.181; in assay [7] it was -0.362. Further, the composite z-score was 0.0815 in assay [8], -0.369 in [9] and 1.24 in assay [10]. The z-score in assay [4] was -1.08 (inactive).
